The supplement of paper PMC3334620
In all, about 33,000 sequences were measured (“E-score (-0.5 to 0.5)”: median about -0.021, highest 2% from about 0.32 on). This is one part of a sample in which the highest values are shown more often than they occur.

Molecular target: T1, Zap1 (UniProt P47043)
T1 sequence: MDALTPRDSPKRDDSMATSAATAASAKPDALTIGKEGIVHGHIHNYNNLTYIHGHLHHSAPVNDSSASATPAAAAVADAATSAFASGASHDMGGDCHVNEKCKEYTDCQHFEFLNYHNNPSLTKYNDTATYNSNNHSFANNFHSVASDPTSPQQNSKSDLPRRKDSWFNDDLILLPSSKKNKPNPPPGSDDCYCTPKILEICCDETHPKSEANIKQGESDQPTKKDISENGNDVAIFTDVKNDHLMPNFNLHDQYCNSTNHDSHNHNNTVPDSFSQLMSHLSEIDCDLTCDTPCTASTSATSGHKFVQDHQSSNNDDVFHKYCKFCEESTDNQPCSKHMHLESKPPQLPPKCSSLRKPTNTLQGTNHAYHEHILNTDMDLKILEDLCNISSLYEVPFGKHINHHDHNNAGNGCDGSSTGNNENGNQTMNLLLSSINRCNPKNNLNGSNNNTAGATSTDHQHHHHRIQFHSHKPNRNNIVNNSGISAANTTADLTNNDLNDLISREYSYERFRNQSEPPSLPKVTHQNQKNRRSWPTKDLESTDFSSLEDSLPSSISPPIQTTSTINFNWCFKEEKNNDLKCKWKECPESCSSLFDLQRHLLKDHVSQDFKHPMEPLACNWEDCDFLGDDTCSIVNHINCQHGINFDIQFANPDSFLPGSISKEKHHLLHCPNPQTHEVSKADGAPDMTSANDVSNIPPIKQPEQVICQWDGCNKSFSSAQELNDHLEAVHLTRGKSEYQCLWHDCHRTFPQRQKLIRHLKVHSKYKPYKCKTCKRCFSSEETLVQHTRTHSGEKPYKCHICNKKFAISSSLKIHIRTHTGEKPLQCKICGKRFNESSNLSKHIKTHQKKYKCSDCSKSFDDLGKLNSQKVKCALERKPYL
Assay: PBM E-score (8-mer binding enrichment) (E-score (-0.5 to 0.5)); higher = stronger / more preferred TF binding
Settings: protein concentration: 200 nM; construct: GST-full length
How it was run: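 Masliner-normalised scans of fluorescent anti-GST signal were the basis for scoring. That signal came from GST-tagged yeast transcription factors applied at about 100-200 nM to double-stranded universal all-10-mer Agilent arrays on fresh or once-stripped slides. Each ungapped eight-base word, pooled with its reverse complement, received an E-score from the Universal PBM Analysis Suite.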

Row | Sequence | PBM E-score
1 | ATTACCAA | 0.18
2 | CATTAACC | 0.379
3 | TAACCCCA | 0.424
4 | GGGGCCTA | -0.136
5 | CGAGGGTC | 0.245
6 | ATCCAGTC | -0.137
7 | ACAAAGGG | 0.0567
8 | ATGACCTG | 0.303
9 | CCTTATAC | 0.0827
10 | AGACCCTG | 0.253
11 | CTTATAAC | 0.302
12 | CGACAGCG | -0.154
13 | ACATTTGC | -0.00108
14 | GCGCCTAA | 0.0328
15 | AAACGGAA | 0.127
16 | GGAATCCA | -0.115
17 | CAGATTAC | 0.0563
18 | ATAACCGC | 0.459
19 | CAATCCAG | -0.0505
20 | AATAACCA | 0.445
21 | GCCGGTGA | 0.0983
22 | CACCTTTA | 0.118
23 | AGAGAATC | -0.152
24 | AAGAGGGA | -0.199
25 | ATACCTCC | -0.0021

Row | Sequence | PBM E-score
26 | AACGGTCA | 0.324
27 | AGGTCATA | 0.347
28 | TACCCCCA | 0.054
29 | ATTAATAA | 0.21
30 | ACTACCCA | 0.291
31 | AAAACCGT | 0.173
32 | ATCAACAT | 0.00735
33 | AATCGTCG | -0.21
34 | GCCCTCTA | -0.245
35 | AGTAACTA | 0.219
36 | GAAAGCGC | -0.115
37 | AACCACTC | 0.289
38 | CCCCCATA | -0.0168
39 | ACCCCGGC | 0.119
40 | AAGTACCA | 0.211
41 | AATCAGCA | -0.0933
42 | AGAGGGTC | 0.213
43 | AGTCCTCG | -0.272
44 | AGGTGACA | 0.0888
45 | CGTTATCA | 0.0155
46 | TAGTTGCA | 0.116
47 | CAGTGCAA | -0.0222
48 | GATCAACC | -0.0383
49 | CACATAGC | -0.136
50 | AGCTTAAA | 0.0882

Row | Sequence | PBM E-score
51 | AAGTACCT | 0.213
52 | AGTTATAC | 0.104
53 | CCCAAGGG | 0.326
54 | CGGGTACC | 0.432
55 | CGGAACTA | 0.141
56 | CTGAGGTA | 0.275
57 | AGGTTACT | 0.457
58 | AGAGGTCG | 0.304
59 | ATGAGGTA | 0.324
60 | TGAGTGCA | -0.113
61 | CATCGTTC | -0.015
62 | CACGGTCA | 0.262
63 | AGAACCCC | 0.294
64 | ACGTAACT | 0.0456
65 | CGGGTACG | 0.0198
66 | AGCAGCCT | -0.168
67 | GCCTTGAA | 0.0337
68 | CCATAAAA | 0.12
69 | ATTAACCG | 0.331
70 | CCGAGAAA | 0.187
71 | CGTGACCA | 0.35
72 | GGTTATTA | 0.438
73 | TGTTACAA | 0.098
74 | AACCTGTA | 0.324
75 | ACAAAAAA | 0.317

Row | Sequence | PBM E-score
76 | AAGTAACA | -0.0158
77 | AACCTTAA | 0.352
78 | CAACTGGC | -0.0185
79 | GTGAGTCA | -0.0169
80 | AGTAAAGG | 0.132
81 | GGGGGGAA | -0.411
82 | CACGGTTC | -0.13
83 | AGAGCAAT | -0.181
84 | TCTAACCA | 0.231
85 | ACACCCTA | 0.335
86 | AGAGCGAA | -0.124
87 | AGGTTAGA | 0.185
88 | CGTTAAAA | 0.0117
89 | AGCCCCCT | -0.406
90 | TGACCTCA | 0.333
91 | ACGACCCG | 0.0256
92 | CGGGCTCA | -0.323
93 | GAGGTTAC | 0.473
94 | CGCCCAGC | -0.209
95 | AACCTATG | 0.258
96 | AAGGTTCA | 0.054
97 | AAAACCCA | 0.258
98 | ACAGGTTA | 0.398
99 | AACGACCT | 0.211
